About 83,000 compounds went through this panel and 20% of them were active in at least one assay; those are over-represented in the sample as a whole.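 Activity criterion: percent growth below 10, measured after cells in 96-well plates were exposed to a single compound concentration for 48 hours.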 Values without a mark were called inactive. Calls of active or inactive are those of the source.
What follows are compounds tested on MDA-MB-468 breast (assay: NCI-60 one-dose screen, 48 h (100 = growth as untreated, 0 = no growth, -100 = all killed)). Details: 10 µM unless noted.

First: COc1ccc(/C=C2\CCC3C(CCCC34OCCO4)C2=O)cc1 (stereo not given)
Second: COc1cccc(C(c2cc3c(cc2O)OCO3)N2CCOCC2)c1OC (stereo not given)
The growth of the first is lower: 70.5% for the first, 90.6% for the second.

First: Oc1c(Cl)cc(Cl)c2ccc(CN3CCNCC3)nc12
Second: OCc1cnc2ccccc2c1NC1CCCCCC1
The growth of the first is lower: 34.4% for the first, 59.8% for the second.

Compared with `COC(=O)C(Cc1cn(C(C)=O)c2ccccc12)P(=O)(OC)OC` (stereo not given), `Cc1ccc(NCN2C(=O)c3ccccc3C2=O)c(C)n1` is lower in growth: 101% for the first, 98.5% for the second.

Compared with `C#Cc1cc(C(=O)Nc2ccc(CNCCN3CCOCC3)c(C(F)(F)F)c2)ccc1C`, `CC/C(=C(/c1ccc(Cl)cc1)c1ccc(OCCN2CCOCC2)cc1)c1ccccc1` is higher in growth: 82.8% for the first, 91% for the second.

Compared with `CCC[S@@](=O)c1ccc2nc(NC(=O)OC)[nH]c2c1`, `COc1ccc(Nc2ncnc3c2sc2nc(C)cc(C)c23)cc1` is higher in growth: 68.5% for the first, 95.1% for the second.

Going from `OC[C@@H](O)[C@@H](O)CO` to `O=C(NCCNc1nccc(-c2c(-c3cccc(O)c3)nc3sccn23)n1)Nc1cc(C(F)(F)F)cc(C(F)(F)F)c1`, the growth falls from 102% to 57.8%.

For `C/C=C/CC(C)C(O)C1C(=O)NC(CC)C(=O)N(C)CC(=O)N(C)C(CC(C)C)C(=O)NC(C(C)C)C(=O)N(C)C(CC(C)C)C(=O)NC(C)C(=O)NC(C)C(=O)N(C)C(CC(C)C)C(=O)N(C)C(CC(C)C)C(=O)N(C)C(C(C)C)C(=O)N1C` (stereo not given), the growth was 4.57% (active).
`Nc1ncnc2c1C(c1ccc([N+](=O)[O-])cc1)c1sc3c(F)cccc3c1O2` (stereo not given) was tested, and the growth was -15% (active).
With `CC(C)c1ccc(C(=O)Nc2nc3ccc(O)cc3s2)cc1` the growth was 2.85% (active).

Reference: PubChem BioAssay (NCI)
